Assay results: PubChem BioAssay

Assay: NFkB reporter suppression in cystic fibrosis bronchial cells – cell-based, uHTS hits, panel, cytotoxicity readout, dose response (AID 624344)
Conditions: CF bronchial epithelial cells, PAF-induced NFkB reporter inhibition, with PAF, run 1; at 79 µM (top of the series) unless noted

Compound | inhibition [%]
CC(C)Cc1nc2oc3c(NCC4CCCO4)ncnc3c2c2c1CCC2 (stereo not given) | 101
COc1cc(CN(C)c2ccc(S(=O)(=O)N3CCCC3)cn2)ccc1OC(F)F | 82.4
COc1ccccc1NC(=O)c1cc2c(CO)cnc(C)c2oc1=Nc1ccc(OC)c(OC)c1 | 73.4
CC(=O)c1cccc(NC(=O)COC(=O)c2ccc(S(C)(=O)=O)c([N+](=O)[O-])c2)c1 | 92.5
NC(=O)c1cc2ccc(O)cc2oc1=Nc1ccccc1 | 92.3
O=C(Nc1cccnc1)c1sc2cccc(F)c2c1Cl | 76.8
COc1ccc(CN2C[C@H]3CCCN3c3cc(Br)ccc3S2(=O)=O)cc1 | 74.6
O=S(=O)(c1ccc(Br)cc1)c1cnc2ccccc2n1 | 100
O=C(NCc1ccccc1)C1=C[C@H](c2csc3ccccc23)C[C@H](OCc2ccc(CO)cc2)O1 | 72
O=C(COc1ccc(Cl)cc1)Nc1ncc([N+](=O)[O-])s1 | 115
CCOc1ccc(CCN2C(=S)N([C@@H](CC(C)C)CN3CCCC3CN3C(=S)NC[C@@H]3CC(C)C)C[C@@H]2Cc2ccc(O)cc2)cc1 (stereo not given in full) | 76.2
NC(=S)N1OC[C@@H]2COc3ccc4ccccc4c3[C@@H]21 | 114
O=c1[nH]c(C2CCN(S(=O)(=O)c3ccc4c(c3)OCCO4)CC2)nc2c1nnn2Cc1c(F)cccc1Cl | 93
NS(=O)(=O)c1ccc(CCNc2nn3c(-c4cccc(OC(F)(F)F)c4)cnc3s2)cc1 | 98.6
CCOC(=O)c1[nH]c2c(c1C)C(=O)CC(c1ccco1)C2 (stereo not given) | 40.8
C[C@@H]1CN([C@H](C)CO)C(=O)c2cc(NC(=O)Nc3ccc(C(F)(F)F)cc3)ccc2O[C@H]1CN(C)S(=O)(=O)c1cccs1 | 113
CC[C@@H](C(=O)[C@@H](C)[C@@H](O)[C@H](C)[C@@H]1O[C@@H]([C@@H](CC)C(=O)O)CC[C@@H]1C)[C@H]1O[C@]2(C=C[C@@H](O)[C@]3(CC[C@@](C)([C@H]4CC[C@](O)(CC)[C@H](C)O4)O3)O2)[C@H](C)C[C@@H]1C | 117
CC(C)(C)C(=O)/C(=C/c1ccncc1)n1cncn1 | 98.3
COc1cccc(/C=N/n2c(C3CCCCC3)n[nH]c2=S)c1 | 97.2
CC(=O)c1c(O)cc2c3c1OC(C)(C)C1CCC(C)(CC31)O2 (stereo not given) | 111

Compound | inhibition [%]
c1cc(-c2nnc3sc(C4CCCCC4)nn23)ccn1 | 102
COc1cc(-c2cc(C(=O)Nc3ccc(S(=O)(=O)NCc4ccco4)cc3)c3ccccc3n2)cc(OC)c1OC | 109
COc1cc2c(c(OC)c1OC)-c1ccc(NCc3ccccc3)c(=O)cc1C(NC(C)=O)CC2 (stereo not given) | 94.4
COc1ccc(OC)c(-c2nnc3n2N=C(c2ccc(OC)c(OC4CCCC4)c2)CS3)c1 | 103
Cc1c(Cl)cccc1NC(=O)COC(=O)c1c2c(nc3ccccc13)CCN(Cc1ccccc1)C2 | 72.2
COc1cc(/C=C2\SC(=O)N(CCNC(=O)c3sc4cc(F)ccc4c3Cl)C2=O)cc(OC)c1OC | 27.5
O=S(=O)(Nc1nc2ccccc2nc1N1CCN(c2ccccc2F)CC1)c1ccc(Cl)cc1 | 96.7
COc1cc(C2c3cc4c(cc3C3OC(=O)C2C3CO)OCO4)cc(OC)c1OC (stereo not given) | 91.1
O=S(=O)(c1cccc2cnccc12)N1CCCNCC1 | 116
COc1ccc(S(=O)(=O)N(C(C)=O)c2ccc(OC(C)=O)c3ccccc23)cc1[N+](=O)[O-] | 59.1
FC(F)Sc1ccc(NC(=S)NCC2CCCCC2)cc1 | 106
O=C(Nc1cccc(Cl)c1)Nc1csc([N+](=O)[O-])c1 | 114
COCCNc1nc(Oc2cncc(Cl)c2)c2sccc2n1 | 100
COc1ccc([C@]2(C(C)C)ON(c3ccccc3C(F)(F)F)C2=O)cc1 | 103
COc1ccc(CN(CCC(c2ccc(F)cc2)C2CCOC(C)(C)C2)C(=O)c2ccco2)cc1 (stereo not given) | 105
O=C(Nc1ccncc1)c1c(Cl)cccc1Cl | 112
Cc1ccc(CNc2ncnc3ccc(-c4ccc(CO)o4)cc23)o1 | 101
CCOC(=O)Oc1c(OC)cc(C(=O)O[C@@H]2C[C@@H]3CN4CCc5c([nH]c6cc(OC)ccc56)[C@H]4C[C@@H]3[C@H](C(=O)OC)[C@H]2OC)cc1OC | 54.6
Cc1cc(C)c2nc(C(F)(F)F)c(C#N)c(N)c2c1 | 97.7
O=C(Nc1nnc(C(F)(F)F)s1)c1ccc(Br)s1 | 114
